From PubChem BioAssay (Tox21)
Results filed as inconclusive are left out. Values without a mark were called inactive. Calls follow the shape of the dose curve; as a rule, active = well fitted activation curve with a large enough effect in the signal ratio in the repeat runs, with a control signal flat (not every such curve was filed as active); inconclusive = weak or mixed curves; inactive = flat fitted curve, though single readings scatter; the % refers to the signal ratio.

Assay: qHTS assay for small molecule activators of the heat shock response signaling pathway (AID 743210)
Conditions: HeLa HSE-bla reporter, beta-lactamase ratio, 5 h; series mostly up to 62.6 µM; activation: at the top concentration
From the text: U.S. Tox21 Program National Center for Advancing Translational Sciences [NCATS] NIH Chemical Genomics Center [NCGC] U.S. Environmental Protection Agency [EPA] National Institutes of Environmental Health Sciences [NIEHS] National Toxicology Program [NTP] U.S. Food and Drug Administration [FDA] Tox21 Assay Overview: Various chemicals, environmental and physiological stress conditions may lead to the activation of heat shock response/ unfolded protein response (HSR/UPR). There are three heat shock transcription factors (HSFs) (HSF-1, -2, and -4) mediating transcriptional regulation of the human HSR. To identify the compounds that activate HSR signaling, HSE-bla HeLa cell line (Invitrogen, Carlsbad, CA, USA) containing a beta-lactamase reporter gene under the control of the heat shock response elements was used to screen the Tox21 10K compound library.
Tox21 Assay Protocol Summary: The CellSensor HSE-bla HeLa cells (Invitrogen, Carlsbad, CA, USA) were dispensed at 1500 cells/6uL/well into 1536-well black wall/clear bottom plates using a Multidrop combi (Thermo Fisher Scientific, Waltham, MA) dispenser. After the assay plates were incubated at 37 C and 5% CO2 overnight, 23 nL of compounds dissolved in DMSO, positive controls or DMSO only was transferred to the assay plate by a Pintool station (Kalypsys, San Diego, CA). The plates were incubated at 37 C for 5 h. After 1 uL of LiveBLAzerTM B/G FRET substrate was added using a Flying Reagent Dispenser (Beckman Coulter, Indianapolis, IN, USA), the plates were incubated at room temperature for 2.5 h, and fluorescence intensity was measured by an Envision plate reader (PerkinElmer, Shelton, CT).
% is scaled to controls: 0 for no effect and ±100 for the full control effect.

Compound	activation
CN/C(=N\[N+](=O)[O-])NCc1cnc(Cl)s1	-0.208%
CNC(=O)/C=C(\C)OP(=O)(OC)OC	1.16%
COc1nc(C)nc(NC(=O)NS(=O)(=O)c2ccccc2Cl)n1	-0.298%
Nc1nc(N)nc(Cl)n1	-1.4%
ClC(Cl)C(Cl)(Cl)Cl	-0.267%
CN(C)c1ccc(N)cc1	4.03%
CC(C)(C)c1ccc(OP(=O)(Oc2ccccc2)Oc2ccccc2)cc1	3.81% [at 81.1 µM]
[Cl-].[Cl-].[Cl-].[Yb+3]	0%
ClSC(Cl)(Cl)Cl	1.78%
Cc1ccc(C)c2ccccc12	0.477%
O=[N+]([O-])c1ccccc1-c1ccccc1	-0.602%
ClC1=C(Cl)[C@]2(Cl)[C@H]3[C@H]([C@@H]4C=C[C@H]3C4)[C@@]1(Cl)C2(Cl)Cl	-0.784%
Oc1ccc(Cl)c(Cl)c1	8.54%
COP(=S)(OC)Oc1nc(Cl)c(Cl)cc1Cl	1.96%
N#CSCc1ccccc1	5.14% [at 81.1 µM]
CC(C)c1c(CN(C)C(C)Cc2ccccc2)n(C)n(-c2ccccc2)c1=O (stereo not given)	2.3%
CCCCCON=O	-0.203% [at 81.1 µM]
CC(Cc1ccc(OCC(=O)O)cc1)NCC(O)c1csc(C(F)(F)F)n1 (stereo not given)	0.34%
CC(=O)C(Cl)C(=O)N(C)C (stereo not given)	0.0913%
Cc1ccn2nc(S(=O)(=O)Nc3c(F)cccc3F)nc2n1	-0.138%

Compound	activation
Cc1c([N+](=O)[O-])cc2c(c1[N+](=O)[O-])C(C)(C)CC2(C)C	-0.969%
Brc1cccc(-c2ccccc2)c1	1.51% [at 81.1 µM]
Nc1nc(N)c(N)c(N)n1	0.92% [at 81.1 µM]
[O]=[Cr][O][Cr]=[O]	-0.0744% [at 81.1 µM]
Oc1cc(Cl)cc(Cl)c1	-0.199% [at 81.1 µM]
C#CC1(O)CCCCC1	-0.4%
COc1c2c(cc3c1OCO3)CCN(C)C2	-0.025%
COCCC#N	0.949%
N#Cc1c[nH]cc1-c1cccc2c1OC(F)(F)O2	-0.595%
C#CCO	-0.246%
COC(=O)C(C)N(C(=O)c1ccco1)c1c(C)cccc1C (stereo not given)	-1.54%
CC(Cc1ccc2c(c1)OCO2)NO (stereo not given)	-0.477% [at 81.1 µM]
Clc1ccc(C(Cl)(Cl)Cl)cc1Cl	-0.744%
CNN	-0.0496% [at 81.1 µM]
O=C(O)CCCCCCNC1c2ccccc2CCc2ccccc21	-0.075%
CCNc1nc(NC(C)C(C)C)nc(SC)n1 (stereo not given)	0.172%
Cc1c([N+](=O)[O-])c(C)c([N+](=O)[O-])c(C(C)(C)C)c1[N+](=O)[O-]	-1.49%
CC(Cc1ccccc1)N(C)Cc1ccco1 (stereo not given)	-0.1%
N#CCCl	-0.824% [at 81.1 µM]
CCN(CC)CCN1C(=O)CN=C(c2ccccc2F)c2cc(Cl)ccc21	0.196%
